Reference: PubChem BioAssay (NCATS)
Inconclusive results are not listed. The source made the active and inactive calls. Unless noted, calls follow the shape of the dose curve; as a rule, active = well fitted curve in the direction sought with a large enough effect; inconclusive = small, poorly fitted or top-dose-only effect, or another doubt; inactive = no such curve, though single readings can be large; an effect the other way counts as inactive or inconclusive.

Tests used:
[1] = target: Lysosomal acid glucosylceramidase (Homo sapiens) (UniProt P04062); assay: Glucocerebrosidase-p2 (AID 348; in the data active = potency below about 10 µM; also: potency is read from the fitted curve at half-maximal effect); conditions: purified GBA, blue fluorogenic substrate, 40 min
Chain of Lysosomal acid glucosylceramidase (Homo sapiens) (P04062 whole entry, looked up): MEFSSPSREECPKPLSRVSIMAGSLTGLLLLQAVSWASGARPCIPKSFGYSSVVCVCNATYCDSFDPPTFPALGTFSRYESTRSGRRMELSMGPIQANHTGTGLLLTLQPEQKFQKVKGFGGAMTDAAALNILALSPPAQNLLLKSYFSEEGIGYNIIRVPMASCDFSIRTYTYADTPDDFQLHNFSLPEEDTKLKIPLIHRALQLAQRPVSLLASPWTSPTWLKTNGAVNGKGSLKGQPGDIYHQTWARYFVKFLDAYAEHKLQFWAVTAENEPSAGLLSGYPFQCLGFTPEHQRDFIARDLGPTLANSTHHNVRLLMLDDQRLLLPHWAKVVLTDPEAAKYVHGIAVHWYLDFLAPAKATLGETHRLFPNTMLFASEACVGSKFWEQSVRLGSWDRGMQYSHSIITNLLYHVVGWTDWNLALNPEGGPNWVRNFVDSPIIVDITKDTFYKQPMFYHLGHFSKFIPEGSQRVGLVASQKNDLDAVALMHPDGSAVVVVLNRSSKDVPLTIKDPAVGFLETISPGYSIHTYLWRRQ
Method in brief: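 Compounds titrated from 0.6 nM upwards against 0.2 nM enzyme in pH 5.9 citric acid/KH2PO4, taurocholate, tween-20; blue fluorogenic substrate 80 uM, 40 min room temperature, stopped and read Ex 365/Em 440 for AC50.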

[2] = AP1 Signaling Pathway (AID 357; active = well fitted curve in either direction with a large enough effect, not every such curve was filed as active;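 also: ME-180 reporter cells stimulated with EGF at its EC50 level; % is scaled to controls: 0 for no effect and ±100 for the full control effect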); conditions: ME-180 AP-1-bla reporter, EGF-induced, beta-lactamase ratio, 5 h; at 7.69 µM (top of the series) unless noted
Method in brief: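 Modulation of EGF-driven AP-1 transcription was assessed with a beta-lactamase reporter in ME-180 cells. Compound and EC50 EGF were co-incubated 5 hours at 37 °C before 2.5-hour CCF4 loading at room temperature and dual-emission reading.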

[3] = target: Cytochrome P450 1A2 (Homo sapiens) (UniProt P05177); assay: p450-cyp1a2 (AID 410; calls by dose curve; also: potency is read from the fitted curve at half-maximal effect;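 as to activity change, negative = inhibition: -100% = full effect of reference inhibitor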); conditions: recombinant CYP1A2, luciferin-ME demethylation, luminescence; series mostly up to 57 µM
Chain of Cytochrome P450 1A2 (Homo sapiens) (P05177 whole entry, looked up): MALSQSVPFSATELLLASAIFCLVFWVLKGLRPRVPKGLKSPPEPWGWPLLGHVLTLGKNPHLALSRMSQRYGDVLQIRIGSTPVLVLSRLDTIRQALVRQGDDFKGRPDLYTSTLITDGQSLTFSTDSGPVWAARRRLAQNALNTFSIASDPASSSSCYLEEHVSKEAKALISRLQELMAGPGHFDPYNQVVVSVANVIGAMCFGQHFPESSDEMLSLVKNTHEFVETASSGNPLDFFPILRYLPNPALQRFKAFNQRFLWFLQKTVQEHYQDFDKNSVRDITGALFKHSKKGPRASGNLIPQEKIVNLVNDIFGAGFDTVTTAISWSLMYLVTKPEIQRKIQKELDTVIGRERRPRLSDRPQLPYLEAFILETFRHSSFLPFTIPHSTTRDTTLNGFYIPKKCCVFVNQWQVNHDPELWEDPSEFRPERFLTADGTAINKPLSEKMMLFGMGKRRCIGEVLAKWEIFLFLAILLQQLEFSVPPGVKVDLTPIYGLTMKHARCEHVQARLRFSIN
Method in brief: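 20nM CYP1A2 with 100uM Luciferin-ME (at Km) in 100mM KPO4; compound preincubated 10 min, NADPH regeneration added, 60 min at room temperature. Luciferin quantified by luminescence after detection reagent; normalized to 57 uM furafylline.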

[4] = NFAT Signaling Pathway (AID 444; active = well fitted curve in either direction with a large enough effect, not every such curve was filed as active;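 also: carbachol stimulus at about its EC50 of 1 µM final; % is scaled to controls: 0 for no effect and ±100 for the full control effect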); conditions: Jurkat NFAT-bla M1, carbachol, beta-lactamase ratio, 5 h; at 7.69 µM (top of the series) unless noted
Method in brief: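 Jurkat cells with NFAT-driven β-lactamase reporter and co-expressed M1 receptor, stimulated with carbachol (final 1 uM, ~EC50), compound titration, 5 h at 37 °C. CCF4 loaded 1 h at RT; 460/530 nm ratio gave %activity and AC50.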

[5] = Stat Signaling Pathway (AID 446; active = well fitted curve in either direction with a large enough effect, not every such curve was filed as active;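 also: ME-180 cervical cancer cells given 40 pM IL-6 alongside compound; SIE-controlled beta-lactamase reporter measured as 460/530 nm FRET emission ratio; % is scaled to controls: 0 for no effect and ±100 for the full control effect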); conditions: ME-180 SIE beta-lactamase reporter, IL-6 stimulated, 5 h; at 7.69 µM (top of the series) unless noted
Method in brief: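 ME-180 cells carrying a SIE-driven beta-lactamase reporter are stimulated with 40 pM IL-6 for 5 h at 37C in the presence of compound. The 460/530 nm FRET substrate ratio is read after 2.5 h at RT. Data are normalised to 300 pM IL-6 and to 125 nM JAK inhibitor controls.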

[6] = target: Glucocorticoid receptor (Homo sapiens) (UniProt P04150); assay: GR-EFC Redistribution (AID 451; calls by dose curve; also: potency is read from the fitted curve at half-maximal effect); conditions: CHO-K1 GR-EFC translocation, beta-gal luminescence, 2 h
Chain of Glucocorticoid receptor (Homo sapiens) (P04150 whole entry, looked up, the tested form may be a part): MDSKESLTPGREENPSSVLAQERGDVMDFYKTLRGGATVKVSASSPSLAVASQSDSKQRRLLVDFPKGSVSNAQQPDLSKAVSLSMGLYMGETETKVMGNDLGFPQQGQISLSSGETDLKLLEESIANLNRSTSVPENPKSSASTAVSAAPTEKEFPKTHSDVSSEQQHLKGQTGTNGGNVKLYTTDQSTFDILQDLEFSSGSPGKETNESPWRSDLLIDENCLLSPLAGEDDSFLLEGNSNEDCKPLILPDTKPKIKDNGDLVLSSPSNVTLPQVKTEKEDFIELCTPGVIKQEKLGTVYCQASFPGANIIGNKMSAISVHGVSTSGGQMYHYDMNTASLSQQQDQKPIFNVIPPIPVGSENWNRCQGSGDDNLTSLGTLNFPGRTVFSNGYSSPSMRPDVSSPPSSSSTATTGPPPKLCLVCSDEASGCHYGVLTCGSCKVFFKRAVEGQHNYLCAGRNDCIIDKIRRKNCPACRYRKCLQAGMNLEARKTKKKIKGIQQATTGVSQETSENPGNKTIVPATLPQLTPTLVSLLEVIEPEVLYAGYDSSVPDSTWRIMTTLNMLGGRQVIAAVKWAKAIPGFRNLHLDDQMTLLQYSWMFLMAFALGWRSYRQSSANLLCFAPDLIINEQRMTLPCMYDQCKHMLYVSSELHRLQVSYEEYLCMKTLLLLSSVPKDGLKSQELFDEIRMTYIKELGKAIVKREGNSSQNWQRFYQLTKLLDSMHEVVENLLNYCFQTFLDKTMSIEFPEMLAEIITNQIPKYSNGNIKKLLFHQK
Method in brief: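 CHO-K1 cells expressing nuclear EA and GR-ED fragments of b-gal; compounds titrated up to 46 uM final, 2 h at 37 C. GR nuclear translocation read as complemented b-gal luminescence after 1 h RT detection.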

[7] = target: Mitogen-activated protein kinase 10 (Mus musculus) (UniProt Q61831); assay: JNK3 AlphaScreen Assay (AID 530; active = well fitted curve in either direction with a large enough effect, not every such curve was filed as active;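 also: kinase came from lysate of stimulated human HepG2 cells; signal reports phosphorylation of biotinylated GST-cJun 1-79 at Ser73 with 10 µM ATP; % is scaled to controls: 0 for no effect and ±100 for the full control effect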); conditions: JNK3 lysate, c-Jun phosphorylation; series mostly up to 57.1 µM
Method in brief: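 Pre-activated (IL-1β/TNFα) JNK3 in HepG2 lysates phosphorylates biotin-GST-cJun(1-79), 10 uM ATP; anti-phospho-cJun(Ser73) AlphaScreen read at room temperature, pH 7.6 Tris buffer. Compounds pre-incubated 15 min as titrations.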

[8] = target: 3',5'-cyclic-AMP phosphodiesterase 4B (Homo sapiens) (UniProt Q07343); assay: qHTS Assay for Inhibitors of PDE-IV (AID 607; active = well fitted activation curve with a large enough effect in the main read-out, with a control signal flat, not every such curve was filed as active; also: % of control where 0% means no effect); conditions: HEK293 ACTOne CNG channel cells, membrane potential fluorescence; series mostly up to 22.9 µM
Chain of 3',5'-cyclic-AMP phosphodiesterase 4B (Homo sapiens) (Q07343 whole entry, looked up): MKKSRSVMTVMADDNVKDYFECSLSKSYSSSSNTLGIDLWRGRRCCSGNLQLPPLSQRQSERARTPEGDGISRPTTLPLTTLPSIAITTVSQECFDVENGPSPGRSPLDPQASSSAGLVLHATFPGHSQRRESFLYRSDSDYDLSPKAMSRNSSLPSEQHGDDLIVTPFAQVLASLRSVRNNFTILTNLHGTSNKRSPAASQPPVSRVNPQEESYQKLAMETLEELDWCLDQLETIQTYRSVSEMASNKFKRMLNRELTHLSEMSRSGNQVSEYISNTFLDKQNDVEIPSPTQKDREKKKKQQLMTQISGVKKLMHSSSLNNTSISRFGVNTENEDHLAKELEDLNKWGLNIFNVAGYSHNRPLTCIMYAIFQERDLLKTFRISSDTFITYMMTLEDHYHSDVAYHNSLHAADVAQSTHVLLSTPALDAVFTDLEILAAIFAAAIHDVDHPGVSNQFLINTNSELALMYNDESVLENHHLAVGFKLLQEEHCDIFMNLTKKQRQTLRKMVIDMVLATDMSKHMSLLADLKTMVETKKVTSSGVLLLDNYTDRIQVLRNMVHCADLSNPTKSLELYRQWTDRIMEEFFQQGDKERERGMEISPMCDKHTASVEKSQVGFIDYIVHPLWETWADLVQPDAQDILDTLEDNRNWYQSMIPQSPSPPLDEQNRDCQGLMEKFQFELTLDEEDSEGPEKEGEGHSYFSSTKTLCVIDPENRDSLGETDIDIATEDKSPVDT
Method in brief: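 HEK293 ACTOne cells with CNG channel (1000/well), endogenous PDE4; membrane potential dye, compounds up to 22.9 uM final. Fluorescence Ex 535/Em 590; RO 20-1724 (100 uM final) as reference.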

[9] = target: Cytochrome P450 2C9 (Homo sapiens) (UniProt P11712); assay: qHTS Assay for Inhibitors and Substrates of Cytochrome P450 2C9 (AID 883); conditions: recombinant CYP2C9, luciferin-H luminescence, 60 min; series mostly up to 57.1 µM; also: % is scaled to controls: 0 for no effect and ±100 for the full control effect; nearly all actives have a fitted effect of over 60% in size
Chain of Cytochrome P450 2C9 (Homo sapiens) (P11712 whole entry, looked up): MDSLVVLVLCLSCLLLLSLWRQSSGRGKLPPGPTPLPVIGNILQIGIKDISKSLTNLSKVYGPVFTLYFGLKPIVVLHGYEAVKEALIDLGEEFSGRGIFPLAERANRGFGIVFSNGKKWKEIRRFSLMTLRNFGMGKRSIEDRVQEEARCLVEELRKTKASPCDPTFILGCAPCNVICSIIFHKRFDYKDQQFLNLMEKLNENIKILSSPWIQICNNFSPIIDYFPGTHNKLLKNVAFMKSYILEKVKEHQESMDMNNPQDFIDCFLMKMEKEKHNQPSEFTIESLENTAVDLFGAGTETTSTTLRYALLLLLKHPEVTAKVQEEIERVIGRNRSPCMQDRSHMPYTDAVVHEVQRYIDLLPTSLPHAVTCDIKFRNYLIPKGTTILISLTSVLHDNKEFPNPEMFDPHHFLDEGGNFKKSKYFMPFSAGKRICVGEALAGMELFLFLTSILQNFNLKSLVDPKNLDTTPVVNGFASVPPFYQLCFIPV
Method in brief: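 Signal: luciferase luminescence reporting luciferin produced by CYP2C9. Conditions: 10nM enzyme, Luciferin-H 100uM at KM, 25mM KPO4, 37C, 60 min NADPH-driven reaction. Reference: 57uM sulphaphenazole as 100% inhibition.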

[10] = target: Cytochrome P450 2C19 (Homo sapiens) (UniProt P33261); assay: qHTS Assay for Inhibitors and Substrates of Cytochrome P450 2C19 (AID 899); conditions: recombinant CYP2C19, luciferin-H EGE luminescence; series mostly up to 57.1 µM; also: % is scaled to controls: 0 for no effect and ±100 for the full control effect; nearly all actives have a fitted effect of over 60% in size
Chain of Cytochrome P450 2C19 (Homo sapiens) (P33261 whole entry, looked up): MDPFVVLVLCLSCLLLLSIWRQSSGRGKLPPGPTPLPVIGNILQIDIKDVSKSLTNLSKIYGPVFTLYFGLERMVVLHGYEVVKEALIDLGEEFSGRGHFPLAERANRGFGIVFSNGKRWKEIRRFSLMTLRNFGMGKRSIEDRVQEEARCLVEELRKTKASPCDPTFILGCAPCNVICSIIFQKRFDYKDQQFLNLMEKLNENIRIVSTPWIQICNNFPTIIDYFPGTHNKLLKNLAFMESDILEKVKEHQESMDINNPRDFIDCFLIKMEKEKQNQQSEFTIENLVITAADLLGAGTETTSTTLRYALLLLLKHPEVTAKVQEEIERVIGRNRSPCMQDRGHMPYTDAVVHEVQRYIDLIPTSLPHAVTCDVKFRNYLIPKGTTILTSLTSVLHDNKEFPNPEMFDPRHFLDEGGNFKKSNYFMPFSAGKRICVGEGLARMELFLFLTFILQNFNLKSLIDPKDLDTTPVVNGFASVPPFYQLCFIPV
Method in brief: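 Signal comes from luciferase acting on luciferin released by CYP2C19-mediated hydroxylation of Luciferin-H EGE, 10uM (KM). Assay mix: 5nM enzyme, 50mM KPO4; 60 min at 37C with NADPH regeneration. Data normalized against 57uM ketoconazole.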

[11] = target: Glucocorticoid receptor (Homo sapiens) (UniProt P04150); assay: GR-GFP Redistribution (AID 450;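 active = compounds whose dose series gives a full or clear partial fitted curve of increased nuclear translocation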; also: potency is read from the fitted curve at half-maximal effect); conditions: U2OS GR-GFP nuclear translocation, laser cytometry, 2 h
[12] = qHTS Assay for Lipid Storage Modulators (AID 1519; calls by dose curve); conditions: Drosophila S3 cells, BODIPY lipid droplet/cell ratio, laser cytometry, cells loaded with oleic acid; for activity change, negative = inhibition: at 57.5 µM (top of the series)
Method in brief: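 Cells seeded at 5,000 per well were treated with compounds over a concentration series and loaded with oleic acid (400 uM, as added). Lipid droplet fluorescence (488 nm excitation, 500-530 nm channel) was read by laser-scanning cytometry and normalized to 20 uM Triacsin C.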

[13] = target: Dual specificity protein kinase CLK4 (Homo sapiens) (UniProt Q9HAZ1); assay: qHTS Assay for Inhibitors of CDC-like Kinase 4 (Kinase-Glo Assay) (AID 1770); conditions: recombinant Clk4, Kinase-Glo ATP depletion luminescence; series mostly up to 66.7 µM; also: % is scaled to controls: 0 for no effect and ±100 for the full control effect; nearly all actives have a fitted effect of over 65% in size
Chain of Dual specificity protein kinase CLK4 (Homo sapiens) (Q9HAZ1 whole entry, looked up): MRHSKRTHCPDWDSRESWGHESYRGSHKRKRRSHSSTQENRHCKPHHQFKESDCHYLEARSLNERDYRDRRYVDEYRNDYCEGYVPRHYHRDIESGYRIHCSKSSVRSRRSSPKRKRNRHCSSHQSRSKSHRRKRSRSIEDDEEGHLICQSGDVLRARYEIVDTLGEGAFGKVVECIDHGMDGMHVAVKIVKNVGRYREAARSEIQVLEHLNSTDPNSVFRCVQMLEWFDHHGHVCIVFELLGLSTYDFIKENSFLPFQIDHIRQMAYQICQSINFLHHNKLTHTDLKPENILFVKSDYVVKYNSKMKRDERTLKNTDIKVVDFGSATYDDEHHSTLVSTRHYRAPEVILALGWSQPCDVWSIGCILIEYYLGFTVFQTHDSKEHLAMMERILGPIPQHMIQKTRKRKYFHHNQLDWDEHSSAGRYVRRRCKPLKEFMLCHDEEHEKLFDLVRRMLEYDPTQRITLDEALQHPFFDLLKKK
Method in brief: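 Recombinant human Clk4 (25 nM) phosphorylated RS repeat peptide (100 uM) with 1 uM ATP in Tris pH 7.5/MgCl2/EGTA/DTT/Triton buffer for 4.5 h at room temperature. Residual ATP was quantified by Kinase-Glo luciferase luminescence.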

[14] = target: Dual specificity protein kinase CLK4 (Homo sapiens) (UniProt Q9HAZ1); assay: qHTS Assay for Inhibitors of CDC-like Kinase 4 (ADP-FP Assay) (AID 1795); conditions: Transcreener ADP fluorescence polarization; series mostly up to 50 µM; also: % is scaled to controls: 0 for no effect and ±100 for the full control effect; nearly all actives have a fitted effect of over 60% in size
Method in brief: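 Recombinant human Clk4 (6.25 nM) phosphorylated RS repeat peptide (100 uM) with 1 uM ATP in Tris pH 7.5/MgCl2/EGTA/DTT/Triton buffer for one hour. ADP was quantified by Transcreener competitive fluorescence polarization against an ADP calibration curve.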

[15] = target: Ubiquitin carboxyl-terminal hydrolase 1 (Homo sapiens) (UniProt O94782); assay: Inhibitors of USP1/UAF1: Pilot qHTS (AID 504865); conditions: purified USP1/UAF1, Ub-rhodamine cleavage fluorescence; series mostly up to 54.9 µM;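 also: rhodamine fluorescence freed from ubiquitin-rhodamine substrate followed over time; top concentration of the series differs between compounds; % is scaled to controls: 0 for no effect and ±100 for the full control effect; nearly all actives have a fitted effect of over 35% in size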
Method in brief: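 USP1/UAF1 complex (1nM) preincubated with compound 15 min at room temperature, then Ub-Rho substrate (150nM final) added. Fluorescence read kinetically at 480/540 nm, 6 reads every 60 seconds. Buffer: 50mM HEPES pH 7.8, 0.5mM EDTA, 0.1 mg/ml BSA, 1mM TCEP, 0.01% Tween-20.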

[16] = target: Dual specificity protein kinase CLK4 (Homo sapiens) (UniProt Q9HAZ1); assay: qHTS Assay for Inhibitors of CDC-like Kinase 4 (ADP-Glo Assay) (AID 1771); conditions: recombinant CLK4, ADP-Glo luminescence; series mostly up to 80 µM; also: % is scaled to controls: 0 for no effect and ±100 for the full control effect; nearly all actives have a fitted effect of over 70% in size
Method in brief: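 25 nM Clk4 with 100 uM RS repeat peptide and 1 uM ATP (final) in buffer with 2 mM MgCl2, 0.5 mM EGTA, 2.5 mM DTT, 0.01% Triton X-100; 1 h at room temperature; ADP-Glo luminescence for ADP formed.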

[17] = target: Rap guanine nucleotide exchange factor 3 (Homo sapiens) (UniProt O95398); assay: Confirmatory qHTS for agonist of cAMP-regulated guanine nucleotide exchange factor 3 (EPAC1) (AID 1645881); conditions: EPAC1 Rap1B BODIPY-GDP exchange fluorescence, 100% = cAMP control response; series mostly up to 154 µM;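 also: EPAC1 catalysed release of BODIPY-GDP from Rap1B seen as fluorescence loss; nearly all actives have a fitted effect of over 75% in size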
Chain of Rap guanine nucleotide exchange factor 3 (Homo sapiens) (O95398 whole entry, looked up): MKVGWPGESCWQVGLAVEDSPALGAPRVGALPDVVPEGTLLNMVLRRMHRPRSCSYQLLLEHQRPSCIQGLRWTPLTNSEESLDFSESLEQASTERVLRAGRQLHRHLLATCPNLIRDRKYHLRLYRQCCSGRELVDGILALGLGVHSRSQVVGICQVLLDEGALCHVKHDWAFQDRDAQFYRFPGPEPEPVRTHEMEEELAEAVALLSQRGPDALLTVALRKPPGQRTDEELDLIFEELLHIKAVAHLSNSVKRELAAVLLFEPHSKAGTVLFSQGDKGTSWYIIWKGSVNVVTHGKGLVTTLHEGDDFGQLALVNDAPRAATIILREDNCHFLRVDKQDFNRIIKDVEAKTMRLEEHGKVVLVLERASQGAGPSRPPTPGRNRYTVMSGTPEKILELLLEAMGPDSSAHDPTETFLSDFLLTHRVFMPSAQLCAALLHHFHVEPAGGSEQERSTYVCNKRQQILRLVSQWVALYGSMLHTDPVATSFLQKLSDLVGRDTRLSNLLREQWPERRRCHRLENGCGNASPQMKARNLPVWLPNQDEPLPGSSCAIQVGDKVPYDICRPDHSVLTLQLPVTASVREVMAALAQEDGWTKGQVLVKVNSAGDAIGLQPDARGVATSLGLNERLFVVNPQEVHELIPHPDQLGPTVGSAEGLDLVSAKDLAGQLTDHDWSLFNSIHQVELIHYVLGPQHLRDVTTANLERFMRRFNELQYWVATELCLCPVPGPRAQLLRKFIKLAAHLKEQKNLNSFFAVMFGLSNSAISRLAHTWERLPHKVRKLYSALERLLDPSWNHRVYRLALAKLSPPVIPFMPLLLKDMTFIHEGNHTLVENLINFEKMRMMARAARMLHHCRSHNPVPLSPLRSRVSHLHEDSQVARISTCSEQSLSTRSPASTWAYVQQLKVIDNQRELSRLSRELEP

[18] = target: Rap guanine nucleotide exchange factor 4 (Homo sapiens) (UniProt Q8WZA2); assay: Confirmatory qHTS for agonist of cAMP-regulated guanine nucleotide exchange factor 4 (EPAC2) (AID 1645884); conditions: EPAC2 GEF activity, Rap1B-BODIPY-GDP fluorescence, percent relative to cAMP agonist control; series mostly up to 154 µM;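 also: nucleotide exchange releases bodipy-GDP from Rap1 and this lowers its fluorescence; % is scaled to controls: 0 for no effect and ±100 for the full control effect; nearly all actives have a fitted effect of over 65% in size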
[19] = target: Rap guanine nucleotide exchange factor 4 (Homo sapiens) (UniProt Q8WZA2); assay: Confirmatory qHTS for antagonist of cAMP-regulated guanine nucleotide exchange factor 4 (EPAC2) (AID 1645885); conditions: EPAC2 Rap1B-BODIPY-GDP exchange fluorescence, biochemical; series mostly up to 114 µM; also: % is scaled to controls: 0 for no effect and ±100 for the full control effect; nearly all actives have a fitted effect of over 25% in size
[20] = target: Rap guanine nucleotide exchange factor 3 (Homo sapiens) (UniProt O95398); assay: Counterscreen qHTS for antagonist of cAMP-regulated guanine nucleotide exchange factor 3 (EPAC1) (AID 1645888); conditions: Rap1B-BODIPY-GDP nucleotide exchange, fluorescence; series mostly up to 30.8 µM;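 also: fluorescence loss as bound BODIPY-GDP is released from Rap1B; % of control where 0% means no effect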
Method in brief: (§1)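 Rap1B–BODIPY-GDP (250 nM) with 50 uM GDP; compounds pin-transferred to 9.74 nM–152 uM final (activator) or from 7.32 nM upwards (inhibitor). Fluorescence Ex/Em 480/540 nm read at 5 and 30 min, then after adding cAMP or buffer, at room temperature.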

[21] = target: Rap guanine nucleotide exchange factor 3 (Homo sapiens) (UniProt O95398); assay: Counterscreen qHTS for agonist of cAMP-regulated guanine nucleotide exchange factor 3 (EPAC1) (AID 1645889); conditions: EPAC1 Rap1B-BODIPY-GDP exchange, fluorescence; series mostly up to 154 µM; also: % of control where 0% means no effect; nearly all actives have a fitted effect of over 40% in size
Method in brief: as §1

[22] = measured here: cell count channel max response
[23] = measured here: lipid channel max response

Cc1noc(C)c1C(=O)N1CCC2(CCCN(C(=O)NC(C)C)C2)CC1
inactive: Potency [1] > 11.4 µM | activity change, negative = inhibition [2] 10.5% | Potency [3] | activity change, negative = inhibition [4] 8.68% | activity, negative = inhibition [5] -2.07% | Potency [6] > 46 µM | outcome [7] | Potency [8] | Potency [9] | Potency [10]

CCNc1ncc2nc(C)c(=O)n(CCC#N)c2n1
inactive: Potency [1] > 11.4 µM | activity change, negative = inhibition [2] -5.37% | activity change, negative = inhibition [4] 8.37% | activity, negative = inhibition [5] -4.05% | Potency [11] > 9.22 µM | Potency [6] > 46 µM | outcome [7] | Potency [8] | activity change, negative = inhibition [12] 3.22% | Potency [13] | Potency [14] | Potency [15]
-0.74%: max response [12, 22]
active: Potency [3] 12.6 µM
2.02%: max response [12, 23]

O=c1c(-c2ccc(Cl)cc2)nc2cnc(N3CCOCC3)nc2n1-c1ccccc1
19.1%: max response [12, 23]
active: Potency [3] 2 µM
inactive: Potency [1] > 11.4 µM | Potency [11] > 9.22 µM | Potency [6] > 46 µM | outcome [7] | Potency [8] | Potency [9] | activity change, negative = inhibition [12] -3% | Potency [13] | Potency [16] | Potency [14] | Potency [15]
25.3%: max response [12, 22]

CC(=O)NC(c1cc(Cl)c2ccccc2c1O)C(C)C (stereo not drawn)
inactive: outcome [17] | activation [18] 9.17% [at 17.1 µM] | activity change, negative = inhibition [19] -39.3% [at 12.7 µM] | outcome [20] | activation [21] 8.27% [at 30.8 µM]

Cc1nc2cnc(N3CCOCC3)nc2n(C)c1=O
11.2%: max response [12, 22]
13.5%: max response [12, 23]
inactive: Potency [1] > 11.4 µM | activity change, negative = inhibition [2] -9.18% | activity change, negative = inhibition [4] 3.85% | activity, negative = inhibition [5] -2.49% | Potency [11] > 9.22 µM | Potency [6] > 46 µM | outcome [7] | Potency [8] | activity change, negative = inhibition [12] 4.73% | Potency [13] | Potency [16]
active: Potency [3] 6.31 µM
